# Activity calls are given as the source filed them.
# Key:
# [1] = system: Plasmodium falciparum Sir2 (PF13_0152, Sir2A); experiment: Plasmodium falciparum Sir2A binding compounds – biochemical, small-molecule microarray, 635 nm fluorescence, primary screen (AID 1098); conditions: fluorescence 635 nm, higher = more signal;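 note: score merges spot fluorescence intensity with its signal-to-noise ratio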
# [2] = probe aDKK1 binding to arrayed compounds – biochemical, biotinylated probe, 635/667 nm fluorescence, primary screen (AID 1099); conditions: small-molecule microarray, higher = more signal;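 note: score merges 667nm spot fluorescence with signal to noise across triplicate slides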
# [3] = probe aCHRDL2 binding to arrayed compounds – biochemical, biotinylated probe, 635/667 nm fluorescence, primary screen (AID 1100); conditions: small-molecule microarray, higher = more signal
# [4] = change in splice reporter luminescence, either direction, cell-based, HEK293, spliceosome inhibition project, primary screen (AID 1101); conditions: HEK293 splicing luciferase reporter, 24 h, higher = more signal, called active from +8 up or from −8 down;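 note: HEK293 cells carrying a splicing-competent luciferase reporter gene; test concentration not given here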
# [5] = biological target: Fibroblast growth factor 10 (Homo sapiens) (UniProt O15520); experiment: compounds binding fibroblast growth factor 10 – biochemical, small-molecule microarray, 635 nm fluorescence, primary screen (AID 1102); conditions: FGF10 binding, fluorescence 635 nm, higher = more signal
# Fibroblast growth factor 10 (Homo sapiens), sequence (O15520 whole entry, looked up): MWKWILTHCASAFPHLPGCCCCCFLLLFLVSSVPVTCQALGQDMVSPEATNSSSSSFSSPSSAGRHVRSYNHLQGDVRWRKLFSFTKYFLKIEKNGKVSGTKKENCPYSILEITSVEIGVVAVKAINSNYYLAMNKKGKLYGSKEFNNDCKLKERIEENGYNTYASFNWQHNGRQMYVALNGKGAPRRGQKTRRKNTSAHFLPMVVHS
# [6] = system: glycogen synthase kinase-3 (GSK3A per assay name; protocol says GSK3B); experiment: compounds binding glycogen synthase kinase-3 – biochemical, small-molecule microarray, 635 nm fluorescence, GSK3A, primary screen (AID 1103); conditions: fluorescence 635 nm, higher = more signal; note: the record names both GSK3A and GSK3B
# [7] = biological target: Epidermal growth factor receptor (Homo sapiens) (UniProt P00533); experiment: compounds binding epidermal growth factor receptor – biochemical, small-molecule microarray, 635 nm fluorescence, primary screen (AID 1104); conditions: EGFR binding, higher = more signal;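 note: score merges 667 nm emission intensity with spot signal to noise over triplicate slides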
# Epidermal growth factor receptor (Homo sapiens), sequence (P00533 whole entry, looked up): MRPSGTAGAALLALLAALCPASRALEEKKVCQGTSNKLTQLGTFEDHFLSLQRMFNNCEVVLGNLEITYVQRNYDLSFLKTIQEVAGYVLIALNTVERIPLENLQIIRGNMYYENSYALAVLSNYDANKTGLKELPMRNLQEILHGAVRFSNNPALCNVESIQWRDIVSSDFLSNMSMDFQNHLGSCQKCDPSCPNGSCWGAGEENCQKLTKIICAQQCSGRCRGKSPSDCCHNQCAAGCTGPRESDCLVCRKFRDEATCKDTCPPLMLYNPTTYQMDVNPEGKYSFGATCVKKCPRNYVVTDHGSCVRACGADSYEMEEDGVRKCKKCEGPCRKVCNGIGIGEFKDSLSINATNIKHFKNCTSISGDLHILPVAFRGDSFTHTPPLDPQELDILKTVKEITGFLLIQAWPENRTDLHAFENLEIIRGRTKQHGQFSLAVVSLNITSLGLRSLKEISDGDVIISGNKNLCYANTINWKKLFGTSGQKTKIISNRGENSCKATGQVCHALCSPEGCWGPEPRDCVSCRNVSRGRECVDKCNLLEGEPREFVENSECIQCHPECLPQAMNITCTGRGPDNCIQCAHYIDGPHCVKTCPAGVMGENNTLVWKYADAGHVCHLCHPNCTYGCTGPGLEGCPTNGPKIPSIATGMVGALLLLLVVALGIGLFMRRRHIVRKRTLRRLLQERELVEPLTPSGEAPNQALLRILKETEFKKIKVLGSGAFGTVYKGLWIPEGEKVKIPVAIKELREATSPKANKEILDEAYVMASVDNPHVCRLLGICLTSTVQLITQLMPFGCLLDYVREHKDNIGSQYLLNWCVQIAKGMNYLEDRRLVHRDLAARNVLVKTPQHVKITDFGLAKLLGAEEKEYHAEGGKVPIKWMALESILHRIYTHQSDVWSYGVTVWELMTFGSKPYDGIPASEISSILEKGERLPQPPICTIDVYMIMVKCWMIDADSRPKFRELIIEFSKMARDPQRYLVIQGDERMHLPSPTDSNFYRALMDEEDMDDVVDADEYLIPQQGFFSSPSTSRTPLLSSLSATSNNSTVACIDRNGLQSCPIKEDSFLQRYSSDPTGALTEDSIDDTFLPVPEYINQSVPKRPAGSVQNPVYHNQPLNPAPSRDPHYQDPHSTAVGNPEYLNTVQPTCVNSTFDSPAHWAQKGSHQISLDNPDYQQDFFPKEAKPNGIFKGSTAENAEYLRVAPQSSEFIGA
# [8] = biological target: Follistatin-related protein 3 (Homo sapiens) (UniProt O95633); experiment: compounds binding follistatin-related protein 3 – biochemical, small-molecule microarray, 635 nm fluorescence, primary screen (AID 1105); conditions: FSTL3 binding, higher = more signal;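 note: score merges emission near 667 nm and signal to noise per printed spot across three slides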
# Follistatin-related protein 3 (Homo sapiens), sequence (O95633 whole entry, looked up): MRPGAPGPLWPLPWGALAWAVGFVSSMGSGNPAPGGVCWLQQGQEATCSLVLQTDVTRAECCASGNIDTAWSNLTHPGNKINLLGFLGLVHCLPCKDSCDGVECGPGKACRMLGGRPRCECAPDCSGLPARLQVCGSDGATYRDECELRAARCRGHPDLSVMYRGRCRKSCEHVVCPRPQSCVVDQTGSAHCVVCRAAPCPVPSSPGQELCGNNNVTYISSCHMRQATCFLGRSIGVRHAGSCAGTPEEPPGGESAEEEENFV
# [9] = biological target: Dickkopf-related protein 1 (Homo sapiens) (UniProt O94907); experiment: small molecules binding DKK1 protein – biochemical, small-molecule microarray, 635 nm fluorescence scan, primary screen (AID 1106); conditions: higher = more signal;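 note: score merges emission near 667 nm with signal to noise over three replicate slides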
# Dickkopf-related protein 1 (Homo sapiens), sequence (O94907 whole entry, looked up): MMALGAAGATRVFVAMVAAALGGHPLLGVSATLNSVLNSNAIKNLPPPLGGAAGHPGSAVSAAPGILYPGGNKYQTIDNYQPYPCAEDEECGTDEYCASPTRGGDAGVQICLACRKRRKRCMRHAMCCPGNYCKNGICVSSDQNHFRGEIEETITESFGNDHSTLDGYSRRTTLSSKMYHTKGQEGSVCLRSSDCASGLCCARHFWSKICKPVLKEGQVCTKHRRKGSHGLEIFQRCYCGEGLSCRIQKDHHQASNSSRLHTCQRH
# [10] = system: Inhibin beta A chain (activin A); experiment: small molecules binding activin A – biochemical, small-molecule microarray, 635 nm fluorescence scan, primary screen (AID 1107); conditions: INHBA, higher = more signal;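 note: mouse activin A protein probed at 4.33 µg/mL on printed slides; score merges bound-protein fluorescence near 667 nm with spot signal-to-noise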
# [11] = system: Human papillomavirus type 1a protein E7 (residues 44-93); experiment: small molecules binding HPV E7 44-93 – biochemical, small-molecule microarray, residues 44-93, 635 nm fluorescence, primary screen (AID 1108); conditions: fluorescence 635 nm, higher = more signal;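 note: E7 fragment applied at 1 µg/mL in TBST for 1 h at 4 C; score combines spot fluorescence with its signal to noise ratio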
# [12] = hepatitis C replication reporter changes, two-sided – Huh7 cells, luciferase reporter, HCV replication inhibitor project, primary screen (AID 1109); conditions: Huh7 HCV replicon luciferase reporter, 48 h; higher = more signal;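 note: huh7 hepatoma cells harbouring a luciferase neomycin HCV replicon reporter; luciferase luminescence as measure of HCV replicon replication; test concentration not given here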
# [13] = biological target: Left-right determination factor 2 (Homo sapiens) (UniProt O00292); experiment: small molecules binding LEFTY2 protein – biochemical, small-molecule microarray, 635 nm fluorescence scan, primary screen (AID 1110); conditions: higher = more signal
# Left-right determination factor 2 (Homo sapiens), sequence (O00292 whole entry, looked up): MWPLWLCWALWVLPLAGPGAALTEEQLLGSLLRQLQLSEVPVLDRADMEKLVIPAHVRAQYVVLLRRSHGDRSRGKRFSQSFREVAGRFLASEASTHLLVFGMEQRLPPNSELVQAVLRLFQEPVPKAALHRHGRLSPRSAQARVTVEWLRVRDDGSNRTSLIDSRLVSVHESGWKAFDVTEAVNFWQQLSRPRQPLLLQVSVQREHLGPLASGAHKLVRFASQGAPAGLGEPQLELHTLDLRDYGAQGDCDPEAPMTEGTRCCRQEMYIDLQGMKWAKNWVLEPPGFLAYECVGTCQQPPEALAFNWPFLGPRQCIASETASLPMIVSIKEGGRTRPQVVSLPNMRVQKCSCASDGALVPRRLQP
# [14] = biological target: Calmodulin-1 (Homo sapiens) (UniProt P0DP23); experiment: small molecules binding calmodulin-1 with EGTA – biochemical, small-molecule microarray, Cy5-labelled CALM1, profiling panel (AID 1111); conditions: Cy5-CALM1 binding fluorescence, higher = more signal;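 note: labelled calmodulin applied in Tris saline Tween buffer holding calcium plus EGTA and DTT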
# [15] = biological target: Calmodulin-1 (Homo sapiens) (UniProt P0DP23); experiment: small molecules binding Ca-loaded calmodulin-1 – biochemical, small-molecule microarray, Cy5-labelled CALM1, plus calcium, artefact control for SMM control-protein annotation, profiling panel (AID 1112); conditions: Cy5-CALM1 binding fluorescence, higher = more signal;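 note: score merges spot fluorescence with signal to noise from triplicate slides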
# [16] = probe aWnt5a binding to arrayed compounds – biochemical, biotinylated probe, 635/667 nm fluorescence, primary screen (AID 1113); conditions: small-molecule microarray, higher = more signal;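 note: score merges 667 nm fluorescence intensity with signal-to-noise per printed feature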
# [17] = probe aShh binding to arrayed compounds – biochemical, biotinylated probe, 635/667 nm fluorescence, primary screen (AID 1114); conditions: small-molecule microarray, higher = more signal;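 note: probe is biotin-labelled aShh protein from a stem cell growth factor screen; measures binding of labelled protein to compounds printed on the slide; score merges feature fluorescence at 667 nm with signal-to-noise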
# [18] = probe aNog binding to arrayed compounds – biochemical, biotinylated probe, 635/667 nm fluorescence, primary screen (AID 1115); conditions: small-molecule microarray, higher = more signal;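 note: probe is biotinylated aNog protein used at 0.15 µg/mL for 1 h at 4 C; z-score combines 667 nm fluorescence of each spot with its signal to noise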
# [19] = biological target: Torsin-1A-interacting protein 1 (Homo sapiens) (UniProt Q5JTV8); experiment: compound microarray binding of lysate hLAP1 – cell lysate, small-molecule microarray, COS7 lysate, 635/667 nm fluorescence, primary screen (AID 1116); conditions: 635 nm fluorescence, higher = more signal
# Torsin-1A-interacting protein 1 (Homo sapiens), sequence (Q5JTV8 whole entry, looked up): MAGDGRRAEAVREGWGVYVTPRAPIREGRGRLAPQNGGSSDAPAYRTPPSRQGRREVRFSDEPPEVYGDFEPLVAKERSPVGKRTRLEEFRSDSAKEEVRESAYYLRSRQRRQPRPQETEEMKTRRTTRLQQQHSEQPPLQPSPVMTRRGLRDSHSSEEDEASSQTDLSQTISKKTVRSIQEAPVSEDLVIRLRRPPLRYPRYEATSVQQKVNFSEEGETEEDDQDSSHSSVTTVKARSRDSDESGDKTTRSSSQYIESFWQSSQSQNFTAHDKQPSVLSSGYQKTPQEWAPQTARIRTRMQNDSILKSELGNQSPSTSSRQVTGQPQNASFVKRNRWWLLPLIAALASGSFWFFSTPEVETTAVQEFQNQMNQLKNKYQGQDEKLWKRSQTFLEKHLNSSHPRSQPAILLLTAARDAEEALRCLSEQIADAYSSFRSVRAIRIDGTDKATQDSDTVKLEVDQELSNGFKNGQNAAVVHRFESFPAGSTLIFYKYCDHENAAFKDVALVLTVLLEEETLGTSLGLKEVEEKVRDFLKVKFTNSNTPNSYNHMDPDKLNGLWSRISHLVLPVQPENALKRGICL
# [20] = biological target: Alpha-bungarotoxin (Bungarus multicinctus) (UniProt P60615); experiment: compounds binding labelled alpha-BTX control protein – biochemical, small-molecule microarray, Alexa647 label, 635/667 nm fluorescence, artefact control for SMM control protein annotation, profiling panel (AID 1117); conditions: alpha-BTX-A647 binding fluorescence, higher = more signal
# Alpha-bungarotoxin (Bungarus multicinctus), sequence (P60615 whole entry, looked up): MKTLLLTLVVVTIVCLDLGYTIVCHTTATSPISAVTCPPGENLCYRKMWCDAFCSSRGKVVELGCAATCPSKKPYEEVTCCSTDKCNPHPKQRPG
Compound,composite z-score [1],composite z-score [2],composite z-score [3],z-score [4],composite z-score [5],composite z-score [6],composite z-score [7],composite z-score [8],composite z-score [9],composite z-score [10],composite z-score [11],z-score [12],composite z-score [13],composite z-score [14],composite z-score [15],composite z-score [16],composite z-score [17],composite z-score [18],composite z-score [19],composite z-score [20]
CCCC/C=C/[C@H]([C@@H](O)Cc1ccccc1)N(CC#Cc1ccccc1)Cc1ccccc1Br,-0.488,0.113,1.26,-0.669 (inactive),-1.47,-0.749,-1.77,-1.55,-2.53,0.109,-0.373,-1.29,-1.81,-0.269,0.74,-0.166,-0.366,-0.132,-0.356,-0.647
COc1ccc(CCN2C(=O)[C@@]3(c4ccc([N+](=O)[O-])cc4)CC(=O)N(CC45CC6CC(CC(C6)C4)C5)[C@@H]3c3ccc(CO)cc32)cc1,1.42,0.463,0.761,-0.604 (inactive),-0.212,0.592,-0.645,-0.203,-0.369,0.718,-0.047,-0.673,0.16,0.207,-0.474,-0.0101,-0.181,-0.476,0.352,0.119
CC(C)(C)OC(=O)CC[C@]1(C(=O)NCCN2CCOCC2)N=C(c2ccc(OCCCO)cc2)O[C@H]1c1ccccc1CN=[N+]=[N-],0.639,0.626,0.777,-1.59 (inactive),-0.0042,0.813,-0.243,-0.49,-0.663,0.82,0.309,-1.77,0.0415,1.12,0.608,-0.0944,0.0469,0.816,2.12,2.01
COc1ccc([Si](C)(C)[C@H]2[C@H](CCO)O[C@@]3(C(=O)N(Cc4ccc(N5CCCCC5=O)cc4)c4ccccc43)[C@@H]2C)cc1,1.36,0.175,0.37,1.23 (inactive),0.345,0.642,0.122,0.55,0.236,0.766,0.247,-4.77,0.139,1.49,1.02,-0.116,0.0141,0.338,0.643,1.7
C=CCC(OC(C)=O)[C@@H]1[C@@H](N(Cc2ccc(-c3ccccc3)cc2)C(=O)c2ccc(-c3ccccc3)cc2)c2cc(OCCCO)ccc2N1C(=O)Cc1ccc(OC)cc1 (stereo not given in full),-0.322,0.0651,0.026,-0.792 (inactive),0.035,-0.0305,-0.25,0.491,-0.345,1.28,0.273,-1.57,0.241,0.165,0.229,0.164,0.011,0.0921,-0.209,0.265
C=CCNC(=O)[C@H]1[C@@H]2C(=O)O[C@@H](c3ccccc3)[C@@H](c3ccccc3)N2[C@@H](c2ccccc2OCCO)[C@]12C(=O)N(C(=O)OCCOC)c1ccc(C#CCC(C(=O)OC)C(=O)OC)cc12,1.1,0.572,0.155,-1.69 (inactive),0.541,1.29,0.328,0.919,0.271,0.641,-0.29,-1.22,0.208,1.57,0.865,-0.012,0.217,0.419,0.926,1.87
COc1cc2c(cc1OC)CN(C(=O)[C@H]1[C@@H]3C(=O)O[C@@H](c4ccccc4)[C@@H](c4ccccc4)N3[C@@H](c3ccccc3OCCO)[C@]13C(=O)Nc1ccc(C#CC4(O)CCCCCC4)cc13)CC2,1.6,0.329,0.453,-1.16 (inactive),1.06,1.3,0.525,0.564,0.693,0.113,-0.178,-2.36,0.519,1.16,-0.407,0.0676,0.0684,-0.356,1.02,1.83
COC(=O)Cn1c(C(=O)N2CCCC2)cc2c1C[C@H]1CN(C(=O)c3ccccc3)[C@@](Cc3ccccc3)(C(=O)OC)[C@@H]21,0.473,0.789,1.09,0.309 (inactive),0.0175,-0.838,-0.282,0.105,-0.837,0.632,0.225,-1.02,-0.0875,0.79,0.589,-0.006,0.0639,-0.374,0.261,0.236
CO[C@H]1COC(=O)CC=C[C@@H](C)COC(=O)[C@@H](C)NC(=O)CC=C[C@@H]1C,1.35,-0.954,-1.84,-2.81 (inactive),0.567,0.967,1.39,1.45,2.01,-0.529,-0.291,0.325,1.6,-3.42,-3.57,-0.307,0.238,-0.139,-0.229,-0.706
CN1C(=O)C2C=CC(C(O)c3ccc(N(C)C)cc3)N(Nc3ccc([N+](=O)[O-])cc3[N+](=O)[O-])C2C1=O (stereo not given),1.27,1.17,0.33,1.16 (inactive),0.887,1.2,0.737,1.2,0.137,1.49,0.501,-0.353,0.371,0.49,0.697,0.055,0.446,1.7,1,0.988
CCCC=C(CCC)[C@@H](NS(=O)(=O)c1cccc(C(F)(F)F)c1)c1ccc(C(=O)OC)cc1,0.935,1.55,1.06,-0.489 (inactive),-0.67,0.37,-1.1,-0.271,-0.553,-0.507,1.19,-0.0175,-0.81,0.266,-0.385,1.12,1.06,2.97,0.209,0.398
